Hit rate of the full screen: of about 5,500 compounds, about 2,000 (36%) were called active. Roughly 18% stayed inconclusive and do not appear here. No stated cut-off is given here; in the data, active means normalized growth mostly below about 0.91 (no sharp cut-off); inconclusive means no clear call, values can overlap the other calls; inactive means mostly above about 0.92. The list shows a part of the results.
Test: chemical genetic growth profiling, strain panel (AID 1159580);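 further: tested at 20 µM; growth read once vehicle control cultures reached saturation at 30 °C; 1 = growth at the plate median or of vehicle wells; lower values mean less growth of the strain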
Conditions: growth OD
[1] = S. cerevisiae deletion strains, locus YHR030C, strain SLT2, hits give low values
[2] = S. cerevisiae deletion strains, locus YJL187C, strain SWE1, hits give low values

Measured: normalized growth

O=S(=O)(O)c1cccc2cccc(Cl)c12
inactive: S. cerevisiae deletion strains, locus YAL013W, strain DEP1, hits give low values 1.01 | S. cerevisiae deletion strains, locus YBR229C, strain ROT2, hits give low values 1.01 | S. cerevisiae deletion strains, locus YDL101C, strain DUN1, hits give low values 0.984 | S. cerevisiae deletion strains, locus YDR150W, strain NUM1, hits give low values 0.93 | S. cerevisiae deletion strains, locus YEL061C, strain CIN8, hits give low values 0.998 | S. cerevisiae deletion strains, locus YGR078C, strain PAC10, hits give low values 1 | [1] 0.985 | S. cerevisiae deletion strains, locus YHR087W, strain rtc3, hits give low values 1.06 | [2] 1 | S. cerevisiae deletion strains, locus YJR043C, strain POL32, hits give low values 0.993 | S. cerevisiae deletion strains, locus YJR075W, strain HOC1, hits give low values 0.999 | S. cerevisiae deletion strains, locus YLR039C, strain RIC1, hits give low values 0.996 | S. cerevisiae deletion strains, locus YLR058C, strain SHM2 (second series), hits give low values 1.01 | S. cerevisiae deletion strains, locus YLR085C, strain ARP6, hits give low values 1.03 | S. cerevisiae deletion strains, locus YLR262C, strain YPT6, hits give low values 1.01 | S. cerevisiae deletion strains, locus YML094W, strain GIM5, hits give low values 1.03 | S. cerevisiae deletion strains, locus YMR219W, strain ESC1, hits give low values 1.02 | S. cerevisiae deletion strains, locus YMR263W, strain SAP30, hits give low values 1.01 | S. cerevisiae deletion strains, locus YMR307W, strain GAS1, hits give low values 0.996 | S. cerevisiae deletion strains, locus YNL153C, strain GIM3, hits give low values 0.999 | S. cerevisiae deletion strains, locus YNL298W, strain CLA4 (second series), hits give low values 1.02 | S. cerevisiae deletion strains, locus YNL322C, strain KRE1, hits give low values 1 | S. cerevisiae deletion strains, locus YNR030W, strain Alg12, hits give low values 1.03 | S. cerevisiae deletion strains, locus YPL055C, strain LGE1, hits give low values 1.02 | S. cerevisiae deletion strains, locus YPL241C, strain CIN2, hits give low values 1.01 | S. cerevisiae deletion strains, locus YPR135W, strain CTF4, hits give low values 0.973 | S. cerevisiae strains, strain wild type, hits give low values 0.984

O=C(O)CCCN1C(=O)c2cccc3cccc(c23)C1=O
inactive: S. cerevisiae deletion strains, locus YAL021C, strain ccr4, hits give low values 0.983 | S. cerevisiae deletion strains, locus YAL026C, strain drs2, hits give low values 1.02 | S. cerevisiae deletion strains, locus YAL030W, strain snc1, hits give low values 1.01 | S. cerevisiae deletion strains, locus YBL061C, strain skt5, hits give low values 1.01 | S. cerevisiae deletion strains, locus YBR009C, strain hhf1, hits give low values 1.02 | S. cerevisiae deletion strains, locus YBR023C, strain chs3, hits give low values 1.01 | S. cerevisiae deletion strains, locus YBR171W, strain sec66, hits give low values 1.01 | S. cerevisiae deletion strains, locus YBR231C, strain swc5, hits give low values 1.01 | S. cerevisiae deletion strains, locus YBR279W, strain paf1, hits give low values 1.01 | S. cerevisiae deletion strains, locus YCL011C, strain gbp2, hits give low values 1.02 | S. cerevisiae deletion strains, locus YCL016C, strain dcc1, hits give low values 1.02 | S. cerevisiae deletion strains, locus YCL061C, strain MRC1, hits give low values 1.02 | S. cerevisiae deletion strains, locus YCL069W, strain vba3, hits give low values 1.02 | S. cerevisiae deletion strains, locus YCR088W, strain abp1, hits give low values 1.02 | S. cerevisiae deletion strains, locus YDL005C, strain med2, hits give low values 1 | S. cerevisiae deletion strains, locus YDL040C, strain nat1, hits give low values 1 | S. cerevisiae deletion strains, locus YDR001C, strain nth1, hits give low values 1.01 | S. cerevisiae deletion strains, locus YDR069C, strain doa4, hits give low values 1.02 | S. cerevisiae deletion strains, locus YDR137W, strain rgp1, hits give low values 1.01 | S. cerevisiae deletion strains, locus YDR159W, strain sac3, hits give low values 1.01 | S. cerevisiae deletion strains, locus YDR195W, strain ref2 1.05 | S. cerevisiae deletion strains, locus YDR297W, strain sur2, hits give low values 1.01 | S. cerevisiae deletion strains, locus YDR334W, strain swr1, hits give low values 1.02 | S. cerevisiae deletion strains, locus YDR335W, strain msn5, hits give low values 1.01 | S. cerevisiae deletion strains, locus YDR392W, strain spt3, hits give low values 0.882 | S. cerevisiae deletion strains, locus YEL003W, strain gim4, hits give low values 1.01 | S. cerevisiae deletion strains, locus YEL037C, strain rad23, hits give low values 1.01 | S. cerevisiae deletion strains, locus YEL061C, strain CIN8 (second series), hits give low values 1.01 | S. cerevisiae deletion strains, locus YER015W, strain faa2, hits give low values 1.01 | S. cerevisiae deletion strains, locus YER016W, strain bim1, hits give low values 1.02 | S. cerevisiae deletion strains, locus YER111C, strain swi4, hits give low values 1.01 | S. cerevisiae deletion strains, locus YER155C, strain BEM2 (second series), hits give low values 1 | S. cerevisiae deletion strains, locus YFR010W, strain ubp6, hits give low values 1.01 | S. cerevisiae deletion strains, locus YGL167C, strain pmr1, hits give low values 1.01 | S. cerevisiae deletion strains, locus YGL173C, strain kem1, hits give low values 1.02 | S. cerevisiae deletion strains, locus YGL227W, strain vid30, hits give low values 1.02 | S. cerevisiae deletion strains, locus YGL240W, strain doc1, hits give low values 1 | S. cerevisiae deletion strains, locus YGL253W, strain hxk2, hits give low values 1.02 | S. cerevisiae deletion strains, locus YHR013C, strain ard1, hits give low values 0.97 | S. cerevisiae deletion strains, locus YHR027C, strain rpn1, hits give low values 1.02 | [1] 1 | S. cerevisiae deletion strains, locus YHR079C, strain IRE1, hits give low values 0.998 | S. cerevisiae deletion strains, locus YHR142W, strain chs7, hits give low values 0.991 | S. cerevisiae deletion strains, locus YJL092W, strain hpr5, hits give low values 1.01 | S. cerevisiae deletion strains, locus YJL095W, strain BCK1 (second series), hits give low values 1.01 | S. cerevisiae deletion strains, locus YJL095W, strain BCK1, hits give low values 0.998 | S. cerevisiae deletion strains, locus YJL115W, strain asf1, hits give low values 1.02 | S. cerevisiae deletion strains, locus YJL129C, strain trk1, hits give low values 1.02 | S. cerevisiae deletion strains, locus YJL154C, strain vps35, hits give low values 1.01 | S. cerevisiae deletion strains, locus YJL164C, strain tpk1, hits give low values 0.992 | S. cerevisiae deletion strains, locus YJL166W, strain qcr8, hits give low values 1.01 | [2] 1.01 | S. cerevisiae deletion strains, locus YJR066W, strain TOR1, hits give low values 0.963 | S. cerevisiae deletion strains, locus YKL160W, strain elf1, hits give low values 0.988 | S. cerevisiae deletion strains, locus YKR026C, strain gcn3, hits give low values 1.02 | S. cerevisiae deletion strains, locus YKR091W, strain srl3, hits give low values 1.01 | S. cerevisiae deletion strains, locus YLL001W, strain dnm1, hits give low values 1.03 | S. cerevisiae deletion strains, locus YLL026W, hits give low values 1.01 | S. cerevisiae deletion strains, locus YLL041C, strain sdh2, hits give low values 1.01 | S. cerevisiae deletion strains, locus YLR027C, strain aat2, hits give low values 1.01 | S. cerevisiae deletion strains, locus YLR113W, strain HOG1, hits give low values 1.03 | S. cerevisiae deletion strains, locus YLR221C, strain rsa3, hits give low values 0.996 | S. cerevisiae deletion strains, locus YLR258W, strain gsy2, hits give low values 1.02 | S. cerevisiae deletion strains, locus YLR262C, strain YPT6 (second series), hits give low values 0.983 | S. cerevisiae deletion strains, locus YLR320W, strain mms22, hits give low values 0.986 | S. cerevisiae deletion strains, locus YLR342W, strain FKS1, hits give low values 1.02 | S. cerevisiae deletion strains, locus YLR357W, strain rsc2, hits give low values 1.04 | S. cerevisiae deletion strains, locus YLR370C, strain arc18, hits give low values 1.02 | S. cerevisiae deletion strains, locus YLR384C, strain iki3, hits give low values 1.01 | S. cerevisiae deletion strains, locus YML120C, strain ndi1, hits give low values 1 | S. cerevisiae deletion strains, locus YMR058W, strain fet3, hits give low values 1.02 | S. cerevisiae deletion strains, locus YMR125W, strain sto1, hits give low values 1.03 | S. cerevisiae deletion strains, locus YMR129W, hits give low values 1.02 | S. cerevisiae deletion strains, locus YMR205C, strain PFK2, hits give low values 1.03 | S. cerevisiae deletion strains, locus YMR231W, strain pep5, hits give low values 1.01 | S. cerevisiae deletion strains, locus YNL071W, strain lat1, hits give low values 0.994 | S. cerevisiae deletion strains, locus YNL183C, strain NPR1, hits give low values 0.931 | S. cerevisiae deletion strains, locus YNL209W, strain ssb2, hits give low values 1.01 | S. cerevisiae deletion strains, locus YNL248C, strain rpa49, hits give low values 0.98 | S. cerevisiae deletion strains, locus YNL322C, strain KRE1 (second series), hits give low values 1.02 | S. cerevisiae deletion strains, locus YNR049C, strain mso1, hits give low values 1.01 | S. cerevisiae deletion strains, locus YOR001W, strain rrp6, hits give low values 0.976 | S. cerevisiae deletion strains, locus YOR070C, strain gyp1, hits give low values 1.01 | S. cerevisiae deletion strains, locus YOR080W, strain dia2, hits give low values 1.02 | S. cerevisiae deletion strains, locus YOR083W, strain WHI5, hits give low values 0.995 | S. cerevisiae deletion strains, locus YOR106W, strain vam3, hits give low values 1.01 | S. cerevisiae deletion strains, locus YOR231W, strain MKK1, hits give low values 1.02 | S. cerevisiae deletion strains, locus YOR265W, strain rbl2, hits give low values 1.01 | S. cerevisiae deletion strains, locus YOR270C, strain vph1, hits give low values 0.999 | S. cerevisiae deletion strains, locus YOR290C, strain snf2, hits give low values 1 | S. cerevisiae deletion strains, locus YPL051W, strain arl3, hits give low values 0.982 | S. cerevisiae deletion strains, locus YPL078C, strain atp4, hits give low values 0.997 | S. cerevisiae deletion strains, locus YPL106C, strain sse1, hits give low values 1.01 | S. cerevisiae deletion strains, locus YPL240C, strain hsp82, hits give low values 1.02 | S. cerevisiae deletion strains, locus YPL256C, strain CLN2, hits give low values 1.03

— PubChem BioAssay AID1159580 (chemical genetic matrix, 2015)
